# Shiga toxin inh: A qHTS for Small Molecule Inhibitors of Shiga Toxin; Vero cells, Shiga toxin protein synthesis inhibition reporter; inhibition, % at 38.7 µM; 290,000 compounds, 9.2% hits; in the data active = inhibition mostly above about 28%, no sharp cut-off; inactive = mostly below about 43%; note: 0% is about no effect
# Cycloheximide cs: Cycloheximide Counterscreen for Small Molecule Inhibitors of Shiga Toxin; cell reporter, cycloheximide protein synthesis inhibition counterscreen; max response, %; 300,000 compounds, 12% hits; in the data active = max response mostly above about 13%, no sharp cut-off; inactive = mostly below about 14%; note: read at 38.3 µM for the half of the compounds with a filed dose; 0% is about no effect
# Giardia FBPA inh: qHTS Assay for Inhibitors of Fructose-1,6-bisphosphate Aldolase from Giardia Lamblia; 290,000 compounds, 0.71% hits; A8B2U2; purified Giardia FBPA; Potency, µM (titrated, usually from 59.6 µM), for inactives: top-dose activity, negative = inhibition, most hits filed as inhibitors; note: potency is the fitted concentration of half-maximal effect; % is set by controls: 0 for no effect and ±100 for the full control effect; nearly all actives have a fitted effect of over 55% in size
# Target sequence (A8B2U2 whole entry, looked up): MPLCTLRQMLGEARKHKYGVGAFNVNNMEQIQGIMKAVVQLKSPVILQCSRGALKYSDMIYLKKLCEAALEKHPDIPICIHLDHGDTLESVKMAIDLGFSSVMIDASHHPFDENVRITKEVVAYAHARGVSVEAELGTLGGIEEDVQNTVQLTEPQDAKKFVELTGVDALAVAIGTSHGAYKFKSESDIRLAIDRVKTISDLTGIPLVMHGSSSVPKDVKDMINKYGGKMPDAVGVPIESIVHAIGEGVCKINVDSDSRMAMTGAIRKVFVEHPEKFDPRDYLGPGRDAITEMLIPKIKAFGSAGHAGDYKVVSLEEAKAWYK
#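 40 nM FBPA preincubated 10 min at RT with compound (up to 57.5 uM final), then substrate plus GAPDH/TPI/NAD/arsenate coupling and diaphorase/resazurin added. Fluorescence read after 20 min at RT, 525/598 nm.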
# Sm TGR inh: qHTS Assay for the Inhibitors of Schistosoma Mansoni Peroxiredoxins | Schistosoma mansoni thioredoxin glutathione reductase (TGR), Q962Y6 | Potency, µM (series often up to 114 µM), for the others: at the highest dose activity change, negative = inhibition, actives largely listed as inhibitors | 360,000 compounds, 3% hits | purified TGR, DTNB reduction, TNB absorbance 405 nm; note: potency is the fitted concentration of half-maximal effect; % is set by controls: 0 for no effect and ±100 for the full control effect; nearly all actives have a fitted effect of over 60% in size
#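 Kinetic colorimetric format: TGR-catalysed, NADPH-driven DTNB reduction monitored via TNB absorbance. Enzyme dispensed at 20 nM; compound exposure 15 min at room temperature before reaction start.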
# TbPYK inhibitor: qHTS of Trypanosoma Brucei Inhibitors; AID 624173, 2012; pyruvate kinase (Trypanosoma brucei), Q57TT1; TbPYK enzyme, Kinase-Glo Plus ATP luminescence, 45 min; Potency, µM (highest dose often 76.8 µM), for the others: top-dose activity, negative = inhibition, hits mostly inhibitors; 410,000 compounds, 0.12% hits; note: potency is the fitted concentration of half-maximal effect; % is set by controls: 0 for no effect and ±100 for the full control effect; nearly all actives have a fitted effect of over 50% in size
#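 Glycolytic pyruvate kinase of T. brucei was incubated with substrate, test compound and 130 uM ADP for 45 minutes at room temperature. Luminescent Kinase-Glo Plus signal was measured after 10 minutes.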
# LmPK inhibitor: qHTS Assay for Inhibitors of Leishmania Mexicana Pyruvate Kinase (LmPK) | Q27686 | purified LmPK, Kinase-Glo ATP luminescence, 1 h | Potency, µM (doses to about 57.5 µM), inactives show at the highest dose activity change, negative = inhibition, hits mostly inhibitors | 290,000 compounds, 0.37% hits; note: potency is the fitted concentration of half-maximal effect; % is set by controls: 0 for no effect and ±100 for the full control effect
#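 Purified LmPK (0.1 nM) converted ADP (0.1 mM) to ATP with PEP (0.5 mM) in imidazole buffer pH 7.2 with KCl and MgCl2, 1 h at room temperature. ATP was read by Kinase-Glo luminescence; data normalized to uninhibited and no-enzyme controls.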
# Numbers without * were called inactive; ? = inconclusive; . = not tested or not shown; + = active, no number; ! = not confirmed by another sample; [ ] = remark or other dose. This is one part of a sample in which hits are shown more often than they occur. Unless noted, calls come from the whole dose curve; as a rule, active = well fitted curve in the direction sought with a large enough effect; inconclusive = small, poorly fitted or top-dose-only effect, or another doubt; inactive = no such curve, though single readings can be large; an effect the other way counts as inactive or inconclusive.
SMILES,Shiga toxin inh,Cycloheximide cs,Giardia FBPA inh,Sm TGR inh,TbPYK inhibitor,LmPK inhibitor
O=C(Nc1ccc(NC(=O)c2cccc([N+](=O)[O-])c2)cc1)c1cccc([N+](=O)[O-])c1,.,30*,-1%,-28%,0%,11%
C=CCn1c(COc2ccccc2)nc2ccccc21,44*,29*,27%,7%,-4%,-2%
c1ccc2cc(OCc3nc4ccccc4[nH]3)ccc2c1,108*,49*,2%,1%,2%,-5%
COCCn1c(SCC(=O)NNC(=O)c2ccccc2)nc2ccccc2c1=O,-12,2,2%,-7%,-5%,-9%
FC(F)(F)c1ccccc1-c1nc(-c2ccncc2)no1,47*,40*,6%,2%,0%,1%
CC1CCN(C(=O)CSc2nc3c(cnn3-c3ccccc3)c(=O)[nH]2)CC1,14,-3,1%,-7%,1%,2%
O=C1/C(=C/c2ccc(Br)cc2)Oc2cc(O)ccc21,61*,29*,-1%,3%,-7%,0%
O=C(NC(=S)Nc1ccc(Cl)cn1)C(c1ccccc1)c1ccccc1,7,6,0%,15%,4%,1%
CSc1ccc(CNc2ncc(-c3ccccc3)n2C)cc1,.,.,.,4%,38%,.
CC/C(=N\Nc1ccc([N+](=O)[O-])cc1[N+](=O)[O-])c1ccc(O)cc1,3,-3,1%,1%,-4%,-4%
CC(C)c1ccc(NC(=O)c2ccc(NC(=O)CCS(=O)(=O)c3cccs3)cc2)cc1,.,.,.,-8%,0%,.
CC(=O)Nc1ccc(C(C)=NNC(=O)C2CCCC2)cc1,.,.,.,.,7%,.
COc1ccc(OC)c(NC(=O)c2cn(CC(C)C)c(=O)c3cc(OC)c(OC)cc23)c1,.,.,.,-11%,0%,.
CC(C)Oc1cccc(C(=O)N/N=C/c2coc3ccccc3c2=O)c1,-6,-1,.,-20%,-6%,-15%
COCCNC(=O)C1(C)CCCN(CCSc2ccccc2)C1 (configuration not stated),.,.,.,.,0%,.
CC(C)c1ccc(OCCCCCN2CCOCC2)cc1,116*,54*,?,3%,-1%,3%
COc1ccc(CCc2nc(C)ccc2O)cc1,+!,37*,-11%,-13%,-6%,-23%
CCOC(=O)c1ccc(NC(=S)Nc2cccc(N)n2)cc1,81*,50*,?,-24%,1%,4%
O=c1oc(Nc2cccc(Cl)c2)nc2ccccc12,47*,36*,1%,.,-1%,3%
COc1ccc(-c2nnc(N(C)C(=O)c3ccno3)s2)cc1,60*,26*,-10%,0%,-4%,-3%
COc1ncnc2c1ncn2CC1COC(C)(C)O1 (configuration not stated),.,.,.,.,-1%,.
COc1ccc(-c2nc3cc(NC(=O)COc4ccc(F)cc4)ccc3o2)cc1,.,.,.,6%,4%,.
CC(C)C(=O)Nc1ccc(N2CCN(c3ccc(F)cc3)CC2)cc1,-2,0,3%,0%,-6%,-9%
c1ccc(C2[C@H]3CN(CC4CCCCC4)[C@H](c4ccccc4)C34CC2(c2cccnc2)C4)cc1 (some centres not stated),-4,-2,1%,45µM*,-8%,2%
CCN(CC)c1ccc(NC(=O)CN2C(=O)c3cccnc3Sc3ccccc32)c(C)c1,.,.,.,4%,3%,.
SMILES,Shiga toxin inh,Cycloheximide cs,Giardia FBPA inh,Sm TGR inh,TbPYK inhibitor,LmPK inhibitor
CC1(C)Cc2c(C#N)c(N3CCN(C(=O)c4ccccc4)CC3)nc(-c3ccco3)c2CS1,-4,-1,-29%,3.2µM*,-18%,2%
CC1CCC(Nc2nc3c(-c4cccc(C(F)(F)F)c4)nnn3c3ccccc23)CC1 (configuration not stated),.,.,.,7%,2%,.
CCOc1ncccc1C(=O)Nc1nnc(C)s1,22,0,2%,4%,3%,3%
COc1cc(/C=C(\C#N)c2nc3ccccc3[nH]2)ccc1OCc1ccc(F)cc1,.,.,.,-5%,-5%,.
c1ccc(OCCOc2ncnc3ccccc23)cc1,93*,37*,0%,-36%,-5%,-7%
COc1ccc(NC(=O)C2Cc3c(-c4cccc(F)c4)ccnc3O2)cc1OC (configuration not stated),.,.,.,.,-4%,.
Cc1oc2cc3oc(=O)c(CCC(=O)NCCCn4ccnc4)c(C)c3cc2c1C,15,7.8*,-1%,2%,-15%,-3%
O=S(=O)(Nc1cc(Sc2cccc3cccnc23)c(O)c2ccccc12)c1ccccc1,53*,21,?,3.5µM*,.,-12%
C/C(=N/OC(=O)C1CC1)c1cc(-c2ccc(Cl)cc2)no1,29,18*,3%,12%,-1%,5%
O=C(CCl)N1CCN(S(=O)(=O)Cc2ccccc2)CC1,.,.,.,16µM*,1%,.
COc1ccc(-c2cn3c(n2)CCC3)cc1,54*,38*,-3%,-4%,-3%,-12%
O=C(Nc1ccc(-c2cnco2)cc1)c1ccc(F)cc1F,35*,34*,0%,-1%,-3%,5%
CCOc1ccc(Nc2nc(C)c(NC(=O)c3cccc(F)c3)c(Nc3ccc(OCC)cc3)n2)cc1,.,.,.,5%,4%,.
Brc1ccc(/C=N/Nc2ccccc2)cc1,60*,43*,0%,-18%,-6%,0%
CCn1c(=O)sc2cc(NS(=O)(=O)c3ccc(C)cc3)ccc21,.,.,.,-8%,2%,.
CN1CCc2c(sc3c2C(=O)NC(c2ccc(OC(=O)c4ccc(Cl)cc4)cc2)N3)C1 (configuration not stated),.,.,.,-2%,-4%,.
CSc1nnc(-c2ccc(Br)s2)n1C,69*,47*,17%,4%,2%,-1%
CCOc1ccc(/C=N/NC(=O)c2ccc3nc[nH]c3c2)cc1OC,.,.,.,.,3%,.
Cn1cnc([N+](=O)[O-])c1Cl,2,-3,2%,4µM*,-1%,-2%
CCN1c2ccccc2-c2nc(SCC(=O)Nc3cccc(C(F)(F)F)c3)ncc2S1(=O)=O,.,.,.,3%,2%,.
